From PubChem BioAssay (Tox21)
Results filed as inconclusive are left out. Active and inactive are the calls of the source. Unless noted, calls come from the whole dose curve; as a rule, active = well fitted curve in the direction sought with a large enough effect in the repeat runs; inconclusive = weak or mixed curves; inactive = no such curve, though single readings can be large; an effect the other way counts as inactive or inconclusive.

Assays:
[1] = qHTS assay to identify small molecule agonists of the hypoxia (HIF-1) signaling pathway - cell viability counter screen (AID 1224844; calls by dose curve; note: nearly all actives have a fitted effect of over 50% in size)
How it was run: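 HRE-bla ME-180 cells, 2,000/well in 0.5% dialyzed FBS medium, treated 17 h at 37C with compounds. Viability read in the same wells as the bla reporter, by CellTiter-Glo luminescence after 30 min at room temperature.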

[2] = qHTS assay to identify small molecule agonists of H2AX (AID 1224845; active = well fitted activation curve with a large enough effect in the signal ratio in the repeat runs, not every such curve was filed as active; the % refers to the signal ratio)
How it was run: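 Phospho-H2AX Ser139 measured by HTRF (ex 320 nm; em 665 and 620 nm) after 24 hr antibody incubation. Compounds, 15 concentrations, 0.76% DMSO, were applied to CHO-K1 cells for 3hr at 37C before lysis.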

[3] = qHTS assay to identify small molecule agonists of the hypoxia (HIF-1) signaling pathway (AID 1224846; active = well fitted activation curve with a large enough effect in the signal ratio in the repeat runs, not every such curve was filed as active; the % refers to the signal ratio)
How it was run: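 HRE-bla ME-180 beta-lactamase reporter cells in medium with 0.5% dialyzed FBS, pre-incubated 5 h then exposed to compounds 17 h at 37C, 5% CO2; reporter induction read with CCF4-AM FRET substrate.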

[4] = qHTS assay to identify small molecule agonists of H2AX - cell viability counter screen (AID 1224847; calls by dose curve;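 note: wild-type CHO-K1 cells; top concentration of the series differs between compounds; nearly all actives have a fitted effect of over 30% in size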)
How it was run: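 CHO-K1 cells plated overnight at 37C, then exposed 3 h at 37C to compounds at 15 concentrations (0.76% DMSO final). Viability by CellTiter-Glo luminescence after 30 min at room temperature.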

[5] = qHTS assay to identify small molecule antagonists of the estrogen related receptor (ERR) signaling pathway from Tox21 library (AID 1224848); note: nearly all actives have a fitted effect of over 50% in size
How it was run: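 Reading was by luminescence 30 min after ONE-Glo addition. Before that, ERR cells at 2,000 per well had rested 6 h at 37 C/5% CO2 and then received pin-tooled compounds in DMSO for 18 h at 37 C.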

[6] = qHTS assay to identify small molecule agonists of the estrogen related receptor (ERR) signaling pathway from Tox21 library (AID 1224849; calls by dose curve; note: nearly all actives have a fitted effect of over 15% in size); details: ERR reporter cell line, ONE-Glo luciferase, 18 h; at 92.4 µM (top of the series) unless noted
How it was run: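 ERR reporter cells (NTP line) pre-incubated 6 hours at 37 C, then exposed to compounds for 18 hours at 37 C. ONE-Glo luciferase luminescence was read after 30 minutes at room temperature.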

[7] = qHTS RealTime-Glo MT Cell Viability Assay in HepG2 cells - 24 hour (AID 1224867); note: nearly all actives have a fitted effect of over 50% in size
How it was run: (§1)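 Cells + NanoLuc/prosubstrate dispensed (600 cells/well) → 5 h at 37 C/5% CO2 → compounds in DMSO transferred → 40 h incubation at 37 C, luminescence read at 0, 8, 16, 24, 32, 40 h.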

[8] = qHTS RealTime-Glo MT Cell Viability Assay in HEK293 cells - 32 hour (AID 1224868); note: top concentration of the series differs between compounds; nearly all actives have a fitted effect of over 50% in size
How it was run: (§2)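 Tox21 10K qHTS, HEK293, 600 cells/well, RealTime-Glo reagent co-dispensed with cells; 5 h preincubation, compound by pintool, 37 C, luminescence at 0–40 h.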

[9] = A CellTox Green Cytotoxicity Assay to monitor cytotoxicity in HEK293 cells - 0 hour (AID 1224869); note: nearly all actives have a fitted effect of over 50% in size
How it was run: (§3)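 HEK293 cells, 600/well, were preincubated 5 hours and then exposed to compounds at 37 C for up to 40 hours. A cell-impermeant cyanine dye staining dead-cell DNA was read by fluorescence at 0, 8, 16, 24, 32 and 40 h time points.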

[10] = qHTS RealTime-Glo MT Cell Viability Assay in HepG2 cells - 40 hour (AID 1224870); note: nearly all actives have a fitted effect of over 50% in size
How it was run: (§4)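 Real-time viability: cells seeded at 600 per well together with NanoLuc and cell-permeant prosubstrate, compounds added after 5 h incubation. Luminescence tracked at 0, 8, 16, 24, 32 and 40 h of exposure.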

[11] = A CellTox Green Cytotoxicity Assay to monitor cytotoxicity in HEK293 cells - 40 hour (AID 1224871); note: nearly all actives have a fitted effect of over 45% in size
How it was run: as §3

[12] = qHTS RealTime-Glo MT Cell Viability Assay in HEK293 cells - 16 hour (AID 1224872)
How it was run: as §2

[13] = qHTS RealTime-Glo MT Cell Viability Assay in HepG2 cells - 8 hour (AID 1224873); note: nearly all actives have a fitted effect of over 55% in size
How it was run: as §4

[14] = qHTS RealTime-Glo MT Cell Viability Assay in HEK293 cells - 40 hour (AID 1224874); details: RealTime-Glo luminescence; max response: active compounds read low; note: nearly all actives have a fitted effect of over 50% in size
How it was run: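 600 cells/well were plated with the nonlytic NanoLuc/prosubstrate reagent, pre-incubated 5 h, then given 23 nL of compound in DMSO. Incubation at 37 C for 40 h, with luminescence from viable-cell-reduced substrate read repeatedly from 0 h.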

[15] = A CellTox Green Cytotoxicity Assay to monitor cytotoxicity in HEK293 cells - 24 hour (AID 1224875); note: nearly all actives have a fitted effect of over 45% in size
How it was run: as §3

[16] = A CellTox Green Cytotoxicity Assay to monitor cytotoxicity in HepG2 cells - 16 hour (AID 1224876); note: nearly all actives have a fitted effect of over 45% in size
How it was run: (§5)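 HepG2 cells, 600/well, preincubated 5 h with CellTox Green dye, then exposed to Tox21 compounds in DMSO at 37 C for up to 40 h. Dead-cell DNA fluorescence read at the indicated time point.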

[17] = qHTS RealTime-Glo MT Cell Viability Assay in HepG2 cells - 32 hour (AID 1224877); note: nearly all actives have a fitted effect of over 55% in size
How it was run: as §1

[18] = A CellTox Green Cytotoxicity Assay to monitor cytotoxicity in HepG2 cells - 40 hour (AID 1224879); note: nearly all actives have a fitted effect of over 40% in size
How it was run: as §5

[19] = target: Thyrotropin receptor (Homo sapiens) (UniProt P16473); experiment: qHTS assay to identify small molecule agonists of the thyroid stimulating hormone receptor (TSHR) signaling pathway (AID 1224843; calls by dose curve; note: nearly all actives have a fitted effect of over 45% in size)
Sequence of Thyrotropin receptor (Homo sapiens) (P16473 whole entry, looked up): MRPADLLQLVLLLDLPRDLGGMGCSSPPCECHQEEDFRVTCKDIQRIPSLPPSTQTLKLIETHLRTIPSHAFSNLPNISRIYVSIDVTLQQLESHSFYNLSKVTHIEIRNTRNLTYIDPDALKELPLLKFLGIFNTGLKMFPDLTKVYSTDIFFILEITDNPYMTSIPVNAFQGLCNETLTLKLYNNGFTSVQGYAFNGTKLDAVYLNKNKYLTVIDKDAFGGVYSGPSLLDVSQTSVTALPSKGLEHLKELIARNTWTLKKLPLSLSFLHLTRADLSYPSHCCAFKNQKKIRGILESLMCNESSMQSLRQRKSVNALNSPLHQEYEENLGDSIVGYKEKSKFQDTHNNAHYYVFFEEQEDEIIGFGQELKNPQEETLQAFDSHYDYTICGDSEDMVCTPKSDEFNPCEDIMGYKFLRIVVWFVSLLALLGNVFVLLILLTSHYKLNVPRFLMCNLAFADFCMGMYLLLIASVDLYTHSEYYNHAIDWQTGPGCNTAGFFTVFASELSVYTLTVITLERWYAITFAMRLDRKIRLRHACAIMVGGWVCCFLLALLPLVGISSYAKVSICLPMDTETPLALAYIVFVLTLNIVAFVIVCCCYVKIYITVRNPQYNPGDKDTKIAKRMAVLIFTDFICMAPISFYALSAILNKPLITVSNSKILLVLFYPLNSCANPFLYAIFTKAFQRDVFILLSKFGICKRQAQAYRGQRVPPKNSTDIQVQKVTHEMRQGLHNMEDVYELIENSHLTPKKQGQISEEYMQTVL
How it was run: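 HEK293 cells stably bearing the thyrotropin receptor were plated at 800 cells/well and challenged with compound (30 min, RT). Accumulated cAMP was quantified via cAMP-d2 competing for cryptate-tagged antibody.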

[20] = A CellTox Green Cytotoxicity Assay to monitor cytotoxicity in HepG2 cells - 24 hour (AID 1224878); note: nearly all actives have a fitted effect of over 45% in size
How it was run: as §5
% is set by controls: 0 for no effect and ±100 for the full control effect.

CCOC(=O)C1CC(=O)C(=C(O)C2CC2)C(=O)C1 (stereo not drawn)
inactive: Potency [1] | Potency [2] | outcome [3] | Potency [4] | Potency [5] | activity change, positive = activation [6] 6.54% | Potency [7] | Potency [8] | Potency [9] | Potency [10] | Potency [11] | Potency [12] | outcome [13] | max response [14] 0.979% | Potency [15] | Potency [16] | Potency [17] | Potency [18]

Cc1c(-c2ccccc2)oc2c(C(=O)OCCN3CCCCC3)cccc2c1=O
inactive: Potency [19] | Potency [1] | Potency [2] | Potency [4] | Potency [7] | Potency [9] | Potency [10] | Potency [11] | outcome [13] | Potency [15] | Potency [16] | Potency [17] | Potency [20] | Potency [18]

O=[N+]([O-])c1nccn1CO[C@@H](CO)[C@H](O)CO
inactive: Potency [1] | Potency [2] | outcome [3] | Potency [4] | Potency [5] | activity change, positive = activation [6] 7.4% [at 42.5 µM] | Potency [7] | Potency [8] | Potency [9] | Potency [10] | Potency [11] | Potency [12] | outcome [13] | max response [14] -3.33% | Potency [15] | Potency [16] | Potency [17] | Potency [20] | Potency [18]

Nc1cccc(S(=O)(=O)O)c1
inactive: Potency [19] | Potency [2] | outcome [3] | Potency [7] | Potency [8] | Potency [9] | Potency [10] | Potency [11] | Potency [12] | outcome [13] | max response [14] 3% | Potency [15] | Potency [16] | Potency [17] | Potency [20] | Potency [18]

CCc1cc(Cl)c(OC)c(C(=O)NC[C@@H]2CCCN2CC)c1O
inactive: Potency [1] | Potency [2] | outcome [3] | Potency [4] | Potency [5] | activity change, positive = activation [6] 1.1% [at 42.5 µM] | Potency [7] | Potency [8] | Potency [9] | Potency [10] | Potency [11] | Potency [12] | outcome [13] | max response [14] -13.1% | Potency [15] | Potency [16] | Potency [17] | Potency [20] | Potency [18]

ClC(Cl)Cl
inactive: Potency [19] | Potency [4] | Potency [5] | activity change, positive = activation [6] -1.48% | Potency [7] | Potency [8] | Potency [9] | Potency [10] | Potency [11] | Potency [12] | outcome [13] | max response [14] 6.53% | Potency [15] | Potency [16] | Potency [17] | Potency [20] | Potency [18]
